We go through one sequence from paper PMC7862700, “An all-to-all approach to the identification of sequence-specific readers for epigenetic DNA modifications on cytosine”.

Holding throughout (test): DAPPL (digital affinity profiling via proximity ligation, sequencing); 10 mM Tris-HCl pH 7.5, 50 mM NaCl, 1 mM DTT, 4% glycerol, room temperature, 30 min; GST-TFs on glutathione beads, 16-mer random dsDNA library, 0.1% formaldehyde crosslink after washing; high values mean tight binding
One test deals with T1, FLI1 (Homo sapiens, UniProt Q01543 1-452).
T1 sequence: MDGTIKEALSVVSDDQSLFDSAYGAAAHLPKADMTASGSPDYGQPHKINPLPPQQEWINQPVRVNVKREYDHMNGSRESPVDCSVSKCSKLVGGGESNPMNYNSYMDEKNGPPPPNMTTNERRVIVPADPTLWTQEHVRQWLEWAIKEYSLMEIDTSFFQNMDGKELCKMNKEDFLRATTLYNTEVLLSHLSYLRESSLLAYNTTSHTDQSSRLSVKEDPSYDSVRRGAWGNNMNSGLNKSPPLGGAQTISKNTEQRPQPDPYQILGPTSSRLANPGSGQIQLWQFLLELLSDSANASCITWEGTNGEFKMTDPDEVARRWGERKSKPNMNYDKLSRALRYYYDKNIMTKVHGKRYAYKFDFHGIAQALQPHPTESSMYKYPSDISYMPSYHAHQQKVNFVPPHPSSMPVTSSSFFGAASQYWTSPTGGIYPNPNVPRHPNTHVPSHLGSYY
Particulars: protein: recombinant; tags: N-terminal GST; dsDNA, one strand shown. The essentials:
(§1)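 Pools were built from human transcription factors expressed in yeast as GST fusions, captured on glutathione beads and DNA-barcoded, along with a tag-only sample. Incubation with 200 nmole of a 16-mer random double-stranded DNA library lasted 30 min at room temperature in Tris/NaCl/DTT/glycerol buffer, and was followed by washing, 0.1% formaldehyde crosslinking, proximity ligation, PCR amplification and Illumina NextSeq500 sequencing. Binding signal is the quotient of each hexamer's read frequency for a factor and its frequency for the tag-only sample.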

A further test has as its target T2, ELK1 (Homo sapiens, UniProt P19419 1-428).
T2 sequence: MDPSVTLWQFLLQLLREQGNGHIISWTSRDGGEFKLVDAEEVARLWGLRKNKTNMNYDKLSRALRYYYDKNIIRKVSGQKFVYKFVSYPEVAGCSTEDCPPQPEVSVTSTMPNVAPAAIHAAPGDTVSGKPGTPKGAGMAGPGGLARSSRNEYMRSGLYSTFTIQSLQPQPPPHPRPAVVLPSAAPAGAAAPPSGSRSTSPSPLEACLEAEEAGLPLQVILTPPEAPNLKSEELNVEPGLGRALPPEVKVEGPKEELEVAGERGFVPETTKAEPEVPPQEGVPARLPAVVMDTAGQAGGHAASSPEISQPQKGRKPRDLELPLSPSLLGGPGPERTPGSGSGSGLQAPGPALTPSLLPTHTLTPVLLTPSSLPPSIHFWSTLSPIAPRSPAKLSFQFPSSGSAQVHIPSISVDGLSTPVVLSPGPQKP
Particulars: protein: recombinant; tags: N-terminal GST; dsDNA, one strand shown. The essentials: as §1

Another test has as its target T3, GABPA (Homo sapiens, UniProt Q06546 1-454).
T3 sequence: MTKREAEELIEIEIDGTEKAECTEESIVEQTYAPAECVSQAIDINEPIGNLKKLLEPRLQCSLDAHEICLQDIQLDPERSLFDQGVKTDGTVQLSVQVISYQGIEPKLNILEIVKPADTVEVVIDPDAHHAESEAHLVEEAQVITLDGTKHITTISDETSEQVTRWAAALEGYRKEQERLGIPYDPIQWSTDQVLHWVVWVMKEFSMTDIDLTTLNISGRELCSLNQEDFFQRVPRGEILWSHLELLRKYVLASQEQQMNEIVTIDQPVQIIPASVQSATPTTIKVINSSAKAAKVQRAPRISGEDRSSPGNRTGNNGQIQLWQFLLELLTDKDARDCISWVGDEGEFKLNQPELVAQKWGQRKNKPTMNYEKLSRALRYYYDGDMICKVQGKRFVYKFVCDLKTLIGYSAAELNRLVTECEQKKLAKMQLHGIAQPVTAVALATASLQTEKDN
Particulars: protein: recombinant; tags: N-terminal GST; dsDNA, one strand shown. In a few lines:
as §1

The target in another test is T4, ERG (Homo sapiens, UniProt P11308 1-479).
T4 sequence: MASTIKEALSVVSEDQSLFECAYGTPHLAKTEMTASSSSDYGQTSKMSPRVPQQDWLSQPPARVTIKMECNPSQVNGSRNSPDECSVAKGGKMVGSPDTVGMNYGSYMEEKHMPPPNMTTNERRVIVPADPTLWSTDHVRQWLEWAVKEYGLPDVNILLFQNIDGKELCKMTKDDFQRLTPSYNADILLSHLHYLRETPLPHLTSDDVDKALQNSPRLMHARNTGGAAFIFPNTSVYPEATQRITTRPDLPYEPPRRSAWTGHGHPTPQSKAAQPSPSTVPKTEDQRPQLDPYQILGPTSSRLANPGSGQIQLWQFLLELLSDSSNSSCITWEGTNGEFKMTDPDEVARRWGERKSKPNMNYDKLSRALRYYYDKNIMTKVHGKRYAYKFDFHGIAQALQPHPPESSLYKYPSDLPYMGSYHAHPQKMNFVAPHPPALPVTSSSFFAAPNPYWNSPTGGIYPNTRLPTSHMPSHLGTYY
Particulars: protein: recombinant; tags: N-terminal GST; dsDNA, one strand shown. In a few lines: as §1

Another test concerns the target ELF1 (Homo sapiens, UniProt P32519 1-619). As to conditions: protein: recombinant; tags: N-terminal GST; dsDNA, one strand shown. In a few lines: as §1
The next test deals with T5, EHF (Homo sapiens, UniProt Q9NZC4 1-300).
T5 sequence: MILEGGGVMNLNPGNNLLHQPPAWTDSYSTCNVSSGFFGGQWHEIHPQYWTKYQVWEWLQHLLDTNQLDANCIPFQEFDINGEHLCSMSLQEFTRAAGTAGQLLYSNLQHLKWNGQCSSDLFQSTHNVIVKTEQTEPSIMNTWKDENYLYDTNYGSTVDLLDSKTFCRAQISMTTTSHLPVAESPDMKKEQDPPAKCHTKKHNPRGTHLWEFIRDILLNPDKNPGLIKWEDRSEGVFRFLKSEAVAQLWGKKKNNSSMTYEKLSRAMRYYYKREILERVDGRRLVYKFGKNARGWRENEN
Particulars: protein: recombinant; tags: N-terminal GST; dsDNA, one strand shown. In a few lines: as §1

Another test addresses SPI1 (Homo sapiens, UniProt P17947 1-270). As to conditions: protein: recombinant; tags: N-terminal GST; dsDNA, one strand shown. In a few lines:
as §1

In another test the target is SPIB (Homo sapiens, UniProt Q01892 1-262). Particulars: protein: recombinant; tags: N-terminal GST; dsDNA, one strand shown. In a few lines: as §1
The next test deals with T6, ELK3 (Homo sapiens, UniProt P41970 1-407).
T6 sequence: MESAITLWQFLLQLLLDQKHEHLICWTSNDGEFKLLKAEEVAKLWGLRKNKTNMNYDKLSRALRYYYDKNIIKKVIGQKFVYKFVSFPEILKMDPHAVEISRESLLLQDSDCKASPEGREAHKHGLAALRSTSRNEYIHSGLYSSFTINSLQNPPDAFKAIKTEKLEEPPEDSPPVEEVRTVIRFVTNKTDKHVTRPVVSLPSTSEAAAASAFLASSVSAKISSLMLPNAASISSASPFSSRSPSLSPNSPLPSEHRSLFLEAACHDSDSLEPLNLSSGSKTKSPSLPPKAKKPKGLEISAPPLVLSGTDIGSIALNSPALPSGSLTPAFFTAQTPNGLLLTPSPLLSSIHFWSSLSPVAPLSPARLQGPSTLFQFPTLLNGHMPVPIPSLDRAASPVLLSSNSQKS
As to conditions: protein: recombinant; tags: N-terminal GST; dsDNA, one strand shown. The essentials: as §1

The target in another test is T7, FEV (Homo sapiens, UniProt Q99581 1-238).
T7 sequence: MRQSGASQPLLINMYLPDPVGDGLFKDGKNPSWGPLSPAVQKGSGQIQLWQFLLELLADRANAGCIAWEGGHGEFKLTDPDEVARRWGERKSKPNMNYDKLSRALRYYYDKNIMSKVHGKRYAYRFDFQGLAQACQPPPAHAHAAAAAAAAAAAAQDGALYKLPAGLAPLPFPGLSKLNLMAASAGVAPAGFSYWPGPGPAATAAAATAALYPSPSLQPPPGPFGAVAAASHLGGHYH
Particulars: protein: recombinant; tags: N-terminal GST; dsDNA, one strand shown. In a few lines: as §1

In the next test the target is ETV5 (Homo sapiens, UniProt P41161 1-510). Particulars: protein: recombinant; tags: N-terminal GST; dsDNA, one strand shown. The essentials:
as §1

The next test deals with HSF1 (Homo sapiens, UniProt Q00613 1-529). Particulars: protein: recombinant; tags: N-terminal GST; chain copies: 3; dsDNA, one strand shown. The essentials: as §1
The target in the next test is T8, SPIC (Homo sapiens, UniProt Q8N5J4 1-248).
T8 sequence: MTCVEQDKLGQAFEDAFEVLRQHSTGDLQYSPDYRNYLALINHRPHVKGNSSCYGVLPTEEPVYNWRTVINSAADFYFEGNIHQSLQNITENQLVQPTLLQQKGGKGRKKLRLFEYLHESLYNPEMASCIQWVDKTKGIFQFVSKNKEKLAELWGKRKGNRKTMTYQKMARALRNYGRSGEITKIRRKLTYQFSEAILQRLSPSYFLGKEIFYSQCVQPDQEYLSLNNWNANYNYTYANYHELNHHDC
Particulars: protein: recombinant; tags: N-terminal GST; dsDNA, one strand shown. The essentials: as §1

A further test addresses ELF4 (Homo sapiens, UniProt Q99607 1-663). Particulars: protein: recombinant; tags: N-terminal GST; dsDNA, one strand shown. The essentials: as §1
In a further test the target is T9, ELK4 (Homo sapiens, UniProt P28324-2 1-405).
T9 sequence: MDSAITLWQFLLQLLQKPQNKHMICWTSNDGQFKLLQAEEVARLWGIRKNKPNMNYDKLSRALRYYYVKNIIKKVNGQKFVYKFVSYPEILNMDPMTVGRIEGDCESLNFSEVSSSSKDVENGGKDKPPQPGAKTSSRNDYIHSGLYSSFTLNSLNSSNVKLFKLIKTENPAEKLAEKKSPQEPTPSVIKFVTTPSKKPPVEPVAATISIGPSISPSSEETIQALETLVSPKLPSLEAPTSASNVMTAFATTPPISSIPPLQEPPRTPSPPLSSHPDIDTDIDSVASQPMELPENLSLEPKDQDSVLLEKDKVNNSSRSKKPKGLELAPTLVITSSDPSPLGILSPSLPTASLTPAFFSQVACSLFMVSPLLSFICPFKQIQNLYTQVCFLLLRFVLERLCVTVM
Particulars: protein: recombinant; tags: N-terminal GST; dsDNA, one strand shown. The essentials:
as §1

The next test has as its target T10, ETV2 (Homo sapiens, UniProt O00321 1-342).
T10 sequence: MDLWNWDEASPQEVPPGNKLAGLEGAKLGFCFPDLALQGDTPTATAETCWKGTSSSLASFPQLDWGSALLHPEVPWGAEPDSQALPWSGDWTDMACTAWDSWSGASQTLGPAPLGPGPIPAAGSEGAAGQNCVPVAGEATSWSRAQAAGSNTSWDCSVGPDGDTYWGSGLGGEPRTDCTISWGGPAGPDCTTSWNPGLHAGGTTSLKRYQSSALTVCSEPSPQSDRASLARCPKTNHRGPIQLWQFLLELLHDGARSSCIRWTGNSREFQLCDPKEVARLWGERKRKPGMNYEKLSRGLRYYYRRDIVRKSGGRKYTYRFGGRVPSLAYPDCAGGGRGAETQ
Particulars: protein: recombinant; tags: N-terminal GST; dsDNA, one strand shown. In a few lines: as §1

The next test deals with T11, ELF3 (Homo sapiens, UniProt P78545 1-371).
T11 sequence: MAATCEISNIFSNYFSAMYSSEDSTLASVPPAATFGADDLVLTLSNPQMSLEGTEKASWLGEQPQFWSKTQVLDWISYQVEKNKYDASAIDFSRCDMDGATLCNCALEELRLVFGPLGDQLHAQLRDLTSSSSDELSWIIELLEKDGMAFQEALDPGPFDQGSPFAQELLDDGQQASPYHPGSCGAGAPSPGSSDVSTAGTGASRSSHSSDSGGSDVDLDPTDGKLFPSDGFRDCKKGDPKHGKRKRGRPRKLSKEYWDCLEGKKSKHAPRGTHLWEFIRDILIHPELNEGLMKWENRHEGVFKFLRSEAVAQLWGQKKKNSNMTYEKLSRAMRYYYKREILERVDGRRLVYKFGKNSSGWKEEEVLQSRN
Particulars: protein: recombinant; tags: N-terminal GST; dsDNA, one strand shown. The essentials:
as §1

Another test concerns the target CRX (Homo sapiens, UniProt O43186 1-299). As to conditions: protein: recombinant; tags: N-terminal GST; dsDNA, one strand shown. In a few lines: as §1
A further test addresses ETV1 (Homo sapiens, UniProt P50549 1-477). Particulars: protein: recombinant; tags: N-terminal GST; dsDNA, one strand shown. The essentials: as §1

Chain of ETV5 (P41161 whole entry): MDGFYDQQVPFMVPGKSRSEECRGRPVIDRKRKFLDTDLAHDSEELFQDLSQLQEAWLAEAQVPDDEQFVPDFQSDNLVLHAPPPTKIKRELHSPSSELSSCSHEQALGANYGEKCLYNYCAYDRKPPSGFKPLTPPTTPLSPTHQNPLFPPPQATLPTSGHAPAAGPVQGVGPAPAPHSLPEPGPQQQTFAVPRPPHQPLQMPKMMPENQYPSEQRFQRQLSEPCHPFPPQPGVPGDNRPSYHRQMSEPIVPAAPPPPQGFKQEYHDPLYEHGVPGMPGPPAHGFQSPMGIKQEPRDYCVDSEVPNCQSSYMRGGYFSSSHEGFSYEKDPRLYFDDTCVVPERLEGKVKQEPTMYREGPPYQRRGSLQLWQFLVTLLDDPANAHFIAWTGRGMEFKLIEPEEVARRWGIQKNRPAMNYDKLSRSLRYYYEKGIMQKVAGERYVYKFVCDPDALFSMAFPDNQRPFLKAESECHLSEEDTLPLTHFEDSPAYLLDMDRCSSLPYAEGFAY
Chain of CRX (O43186 whole entry): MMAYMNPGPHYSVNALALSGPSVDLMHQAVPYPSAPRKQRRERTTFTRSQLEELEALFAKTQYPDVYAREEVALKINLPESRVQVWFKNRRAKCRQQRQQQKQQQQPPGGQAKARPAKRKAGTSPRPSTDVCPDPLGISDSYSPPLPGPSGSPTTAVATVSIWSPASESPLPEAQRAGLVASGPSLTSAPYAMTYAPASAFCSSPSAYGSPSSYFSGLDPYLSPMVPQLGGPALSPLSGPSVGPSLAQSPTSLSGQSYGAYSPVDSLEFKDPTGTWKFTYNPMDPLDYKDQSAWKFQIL
Chain of SPIB (Q01892 whole entry): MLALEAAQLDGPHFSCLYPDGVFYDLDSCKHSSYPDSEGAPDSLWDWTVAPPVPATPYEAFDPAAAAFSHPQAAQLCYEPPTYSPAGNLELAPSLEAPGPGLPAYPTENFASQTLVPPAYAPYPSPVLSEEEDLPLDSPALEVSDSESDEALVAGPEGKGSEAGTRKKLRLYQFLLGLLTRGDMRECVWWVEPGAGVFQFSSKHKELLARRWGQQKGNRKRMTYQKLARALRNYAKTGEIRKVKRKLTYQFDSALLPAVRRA
Chain of ETV1 (P50549 whole entry): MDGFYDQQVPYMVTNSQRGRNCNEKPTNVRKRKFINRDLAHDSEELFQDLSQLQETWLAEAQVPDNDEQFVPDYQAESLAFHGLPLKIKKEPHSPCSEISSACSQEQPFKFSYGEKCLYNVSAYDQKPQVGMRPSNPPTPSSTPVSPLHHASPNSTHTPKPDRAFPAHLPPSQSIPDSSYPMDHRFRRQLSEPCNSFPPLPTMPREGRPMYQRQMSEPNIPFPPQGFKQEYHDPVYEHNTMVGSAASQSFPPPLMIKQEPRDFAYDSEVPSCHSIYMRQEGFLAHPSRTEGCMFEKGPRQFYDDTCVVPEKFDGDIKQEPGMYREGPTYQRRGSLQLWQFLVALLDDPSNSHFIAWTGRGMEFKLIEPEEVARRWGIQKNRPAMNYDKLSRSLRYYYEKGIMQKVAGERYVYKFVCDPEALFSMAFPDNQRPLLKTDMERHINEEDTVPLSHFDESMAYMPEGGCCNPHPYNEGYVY
Chain of ELF1 (P32519 whole entry): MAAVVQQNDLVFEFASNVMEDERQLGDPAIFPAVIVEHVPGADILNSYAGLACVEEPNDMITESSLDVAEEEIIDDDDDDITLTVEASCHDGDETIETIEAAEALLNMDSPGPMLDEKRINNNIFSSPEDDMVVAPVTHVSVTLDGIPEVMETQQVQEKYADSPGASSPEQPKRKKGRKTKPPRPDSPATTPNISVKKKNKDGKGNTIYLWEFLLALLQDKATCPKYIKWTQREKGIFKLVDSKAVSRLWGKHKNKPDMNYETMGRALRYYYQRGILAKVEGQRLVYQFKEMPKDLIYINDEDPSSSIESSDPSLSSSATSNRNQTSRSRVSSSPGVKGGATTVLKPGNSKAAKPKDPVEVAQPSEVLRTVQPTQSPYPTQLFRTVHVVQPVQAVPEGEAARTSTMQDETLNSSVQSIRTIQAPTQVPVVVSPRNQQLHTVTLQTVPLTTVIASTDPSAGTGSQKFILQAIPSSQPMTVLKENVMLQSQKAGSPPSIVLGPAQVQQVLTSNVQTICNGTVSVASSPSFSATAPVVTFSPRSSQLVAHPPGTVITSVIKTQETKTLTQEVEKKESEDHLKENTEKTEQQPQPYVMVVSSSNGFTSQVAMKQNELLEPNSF
Chain of HSF1 (Q00613 whole entry): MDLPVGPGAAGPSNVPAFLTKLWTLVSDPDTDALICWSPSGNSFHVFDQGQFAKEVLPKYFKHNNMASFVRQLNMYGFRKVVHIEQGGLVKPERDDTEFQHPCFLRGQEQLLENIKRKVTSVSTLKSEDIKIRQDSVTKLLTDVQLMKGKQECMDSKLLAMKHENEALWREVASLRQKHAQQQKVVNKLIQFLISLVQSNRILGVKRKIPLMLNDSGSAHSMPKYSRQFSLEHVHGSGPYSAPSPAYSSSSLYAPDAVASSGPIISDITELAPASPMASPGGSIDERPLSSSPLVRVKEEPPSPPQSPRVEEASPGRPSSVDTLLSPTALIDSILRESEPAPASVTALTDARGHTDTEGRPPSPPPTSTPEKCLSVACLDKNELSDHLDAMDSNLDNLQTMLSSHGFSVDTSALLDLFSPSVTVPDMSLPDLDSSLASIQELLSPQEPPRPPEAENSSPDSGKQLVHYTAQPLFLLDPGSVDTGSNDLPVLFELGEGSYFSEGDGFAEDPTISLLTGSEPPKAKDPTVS
Chain of ELF4 (Q99607 whole entry): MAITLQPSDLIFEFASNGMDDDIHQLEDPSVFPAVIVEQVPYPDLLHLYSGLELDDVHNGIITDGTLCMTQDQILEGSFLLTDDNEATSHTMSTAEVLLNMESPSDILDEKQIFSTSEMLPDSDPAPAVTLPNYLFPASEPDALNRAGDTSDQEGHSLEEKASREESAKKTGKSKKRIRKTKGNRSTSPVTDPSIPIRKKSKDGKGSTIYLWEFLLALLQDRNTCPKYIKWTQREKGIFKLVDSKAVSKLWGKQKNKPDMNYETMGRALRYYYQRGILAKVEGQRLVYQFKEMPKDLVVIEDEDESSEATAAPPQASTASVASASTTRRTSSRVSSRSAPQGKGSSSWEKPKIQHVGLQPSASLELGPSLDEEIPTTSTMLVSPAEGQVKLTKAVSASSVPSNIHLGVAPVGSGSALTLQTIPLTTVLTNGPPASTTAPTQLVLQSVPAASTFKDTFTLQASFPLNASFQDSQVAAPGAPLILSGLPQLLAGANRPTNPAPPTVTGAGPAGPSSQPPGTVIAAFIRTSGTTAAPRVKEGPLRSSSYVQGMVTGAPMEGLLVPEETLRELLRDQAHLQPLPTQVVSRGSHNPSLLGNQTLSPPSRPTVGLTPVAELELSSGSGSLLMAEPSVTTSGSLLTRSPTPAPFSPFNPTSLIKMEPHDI

On to TCATCA, for which the binding signal with FLI1 is 1.18 fold enrichment (6-mer frequency, TF over GST control); in the test with ELK1, 1.16 fold enrichment (6-mer frequency, TF over GST control); with GABPA it was 1.17 fold enrichment (6-mer frequency, TF over GST control); with ERG, 1.13 fold enrichment (6-mer frequency, TF over GST control); with ELF1 it was 1.14 fold enrichment (6-mer frequency, TF over GST control); in the test with EHF, 1.09 fold enrichment (6-mer frequency, TF over GST control). For the same sequence, the binding signal in the test with SPI1 was 1.1 fold enrichment (6-mer frequency, TF over GST control); with SPIB, 1.14 fold enrichment (6-mer frequency, TF over GST control); in the test with ELK3, 1.18 fold enrichment (6-mer frequency, TF over GST control); with FEV, 1.12 fold enrichment (6-mer frequency, TF over GST control); with ETV5, 1.09 fold enrichment (6-mer frequency, TF over GST control); with HSF1, 1.06 fold enrichment (6-mer frequency, TF over GST control). Moreover, the binding signal was 1.16 fold enrichment (6-mer frequency, TF over GST control) with SPIC; 1.18 fold enrichment (6-mer frequency, TF over GST control) with ELF4; 1.26 fold enrichment (6-mer frequency, TF over GST control) with ELK4; 1.07 fold enrichment (6-mer frequency, TF over GST control) with ETV2; 1.07 fold enrichment (6-mer frequency, TF over GST control) with ELF3; 1.07 fold enrichment (6-mer frequency, TF over GST control) with CRX. Moreover, the binding signal with ETV1 is 1.06 fold enrichment (6-mer frequency, TF over GST control).
